Holding throughout (test): DAPPL (digital affinity profiling via proximity ligation, sequencing); 10 mM Tris-HCl pH 7.5, 50 mM NaCl, 1 mM DTT, 4% glycerol, room temperature, 30 min; GST-TFs on glutathione beads, 16-mer random dsDNA library, 0.1% formaldehyde crosslink after washing; high values mean tight binding
One test has as its target T1, FLI1 (Homo sapiens, UniProt Q01543 1-452).
T1 sequence: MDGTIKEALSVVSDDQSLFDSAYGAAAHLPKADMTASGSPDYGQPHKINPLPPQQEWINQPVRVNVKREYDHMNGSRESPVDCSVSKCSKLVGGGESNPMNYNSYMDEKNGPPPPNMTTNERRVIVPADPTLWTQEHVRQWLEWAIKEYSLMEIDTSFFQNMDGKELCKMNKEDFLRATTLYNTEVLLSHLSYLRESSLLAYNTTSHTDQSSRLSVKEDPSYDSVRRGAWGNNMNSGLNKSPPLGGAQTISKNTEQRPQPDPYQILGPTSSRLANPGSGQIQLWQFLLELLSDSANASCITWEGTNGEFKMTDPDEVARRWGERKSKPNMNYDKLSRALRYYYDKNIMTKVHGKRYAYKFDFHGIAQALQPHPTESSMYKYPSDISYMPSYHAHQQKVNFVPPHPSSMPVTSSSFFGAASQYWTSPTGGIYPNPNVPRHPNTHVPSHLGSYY
The settings on record: protein: recombinant; tags: N-terminal GST; dsDNA, one strand shown. Summed up:
(§1)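 The binding signal reported is, for every hexamer, its read frequency for a factor over its read frequency for the tag-only sample. Reads came from pools of yeast-expressed, GST-fused human transcription factors on glutathione beads, barcoded with DNA and mixed with that sample, which were incubated with 200 nmole of a random double-stranded 16-mer DNA library in Tris/NaCl/DTT/glycerol buffer at room temperature for 30 min. After washing, the pools were crosslinked with 0.1% formaldehyde, proximity-ligated with BsaI/T4 ligase for 1 h at 37 °C, PCR-amplified and sequenced on an Illumina NextSeq500.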

The target of another test is T2, ELK1 (Homo sapiens, UniProt P19419 1-428).
T2 sequence: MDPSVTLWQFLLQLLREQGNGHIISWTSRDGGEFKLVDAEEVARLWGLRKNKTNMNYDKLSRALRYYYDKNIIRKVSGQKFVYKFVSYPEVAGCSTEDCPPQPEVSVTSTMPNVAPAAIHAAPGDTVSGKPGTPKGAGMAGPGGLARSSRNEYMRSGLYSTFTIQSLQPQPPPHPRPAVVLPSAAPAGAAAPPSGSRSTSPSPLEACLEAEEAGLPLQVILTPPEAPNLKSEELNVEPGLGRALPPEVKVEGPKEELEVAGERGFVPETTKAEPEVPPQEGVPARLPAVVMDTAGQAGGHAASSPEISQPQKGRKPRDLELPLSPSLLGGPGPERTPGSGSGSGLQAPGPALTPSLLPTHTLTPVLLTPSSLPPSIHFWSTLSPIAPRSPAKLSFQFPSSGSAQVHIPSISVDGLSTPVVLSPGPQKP
The following applies: protein: recombinant; tags: N-terminal GST; dsDNA, one strand shown. Summed up: as §1

The next test deals with T3, GABPA (Homo sapiens, UniProt Q06546 1-454).
T3 sequence: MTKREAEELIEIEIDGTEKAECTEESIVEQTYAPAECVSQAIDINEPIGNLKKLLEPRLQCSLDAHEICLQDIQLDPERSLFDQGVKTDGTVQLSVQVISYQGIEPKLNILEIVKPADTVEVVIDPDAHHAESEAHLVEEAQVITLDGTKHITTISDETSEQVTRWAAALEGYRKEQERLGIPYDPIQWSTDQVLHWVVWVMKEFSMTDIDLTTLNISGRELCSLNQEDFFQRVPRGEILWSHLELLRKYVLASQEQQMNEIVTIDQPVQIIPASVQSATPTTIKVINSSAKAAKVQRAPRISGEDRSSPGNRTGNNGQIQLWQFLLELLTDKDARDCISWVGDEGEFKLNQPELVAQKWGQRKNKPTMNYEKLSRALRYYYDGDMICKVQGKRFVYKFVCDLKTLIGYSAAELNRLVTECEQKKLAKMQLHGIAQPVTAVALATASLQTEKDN
The settings on record: protein: recombinant; tags: N-terminal GST; dsDNA, one strand shown. Summed up:
as §1

For the next test, the target named is T4, ERG (Homo sapiens, UniProt P11308 1-479).
T4 sequence: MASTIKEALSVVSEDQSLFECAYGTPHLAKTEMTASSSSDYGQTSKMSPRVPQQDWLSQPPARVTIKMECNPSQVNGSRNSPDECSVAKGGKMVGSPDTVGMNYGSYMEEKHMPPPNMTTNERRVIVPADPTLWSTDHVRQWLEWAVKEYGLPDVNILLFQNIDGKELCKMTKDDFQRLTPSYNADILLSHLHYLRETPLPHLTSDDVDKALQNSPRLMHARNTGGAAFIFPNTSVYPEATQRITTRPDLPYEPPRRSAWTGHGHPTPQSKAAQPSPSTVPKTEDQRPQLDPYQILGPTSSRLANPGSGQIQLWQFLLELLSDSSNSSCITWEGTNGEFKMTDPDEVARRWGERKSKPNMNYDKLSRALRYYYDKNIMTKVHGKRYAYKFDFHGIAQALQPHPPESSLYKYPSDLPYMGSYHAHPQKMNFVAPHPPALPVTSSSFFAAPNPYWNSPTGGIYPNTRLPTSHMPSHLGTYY
The following applies: protein: recombinant; tags: N-terminal GST; dsDNA, one strand shown. Summed up: as §1

The target in the next test is ELF1 (Homo sapiens, UniProt P32519 1-619). The following applies: protein: recombinant; tags: N-terminal GST; dsDNA, one strand shown. Summed up: as §1
Another test has as its target T5, EHF (Homo sapiens, UniProt Q9NZC4 1-300).
T5 sequence: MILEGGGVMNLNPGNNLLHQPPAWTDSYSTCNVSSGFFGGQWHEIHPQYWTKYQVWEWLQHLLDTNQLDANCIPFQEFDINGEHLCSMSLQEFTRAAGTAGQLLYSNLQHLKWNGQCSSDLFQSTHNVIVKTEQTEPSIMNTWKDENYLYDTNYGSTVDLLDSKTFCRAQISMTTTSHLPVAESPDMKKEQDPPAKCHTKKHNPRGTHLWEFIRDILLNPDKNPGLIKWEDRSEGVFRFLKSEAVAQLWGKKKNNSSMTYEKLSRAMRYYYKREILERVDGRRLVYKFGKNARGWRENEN
The settings on record: protein: recombinant; tags: N-terminal GST; dsDNA, one strand shown. Summed up: as §1

The next test has as its target SPI1 (Homo sapiens, UniProt P17947 1-270). The settings on record: protein: recombinant; tags: N-terminal GST; dsDNA, one strand shown. Summed up: as §1
Another test addresses SPIB (Homo sapiens, UniProt Q01892 1-262). The following applies: protein: recombinant; tags: N-terminal GST; dsDNA, one strand shown. Summed up: as §1
The target in another test is T6, ELK3 (Homo sapiens, UniProt P41970 1-407).
T6 sequence: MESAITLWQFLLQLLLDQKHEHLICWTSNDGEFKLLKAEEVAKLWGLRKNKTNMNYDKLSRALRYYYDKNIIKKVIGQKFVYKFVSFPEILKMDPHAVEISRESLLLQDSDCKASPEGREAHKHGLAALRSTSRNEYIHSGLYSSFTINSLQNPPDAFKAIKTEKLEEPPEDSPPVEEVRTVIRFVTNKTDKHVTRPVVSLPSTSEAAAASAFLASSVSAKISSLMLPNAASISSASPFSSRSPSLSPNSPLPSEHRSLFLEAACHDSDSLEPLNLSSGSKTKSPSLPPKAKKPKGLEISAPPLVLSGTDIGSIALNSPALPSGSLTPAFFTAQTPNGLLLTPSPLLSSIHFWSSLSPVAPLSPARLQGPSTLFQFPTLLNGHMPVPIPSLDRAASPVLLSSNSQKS
The following applies: protein: recombinant; tags: N-terminal GST; dsDNA, one strand shown. Summed up: as §1

Another test has as its target T7, FEV (Homo sapiens, UniProt Q99581 1-238).
T7 sequence: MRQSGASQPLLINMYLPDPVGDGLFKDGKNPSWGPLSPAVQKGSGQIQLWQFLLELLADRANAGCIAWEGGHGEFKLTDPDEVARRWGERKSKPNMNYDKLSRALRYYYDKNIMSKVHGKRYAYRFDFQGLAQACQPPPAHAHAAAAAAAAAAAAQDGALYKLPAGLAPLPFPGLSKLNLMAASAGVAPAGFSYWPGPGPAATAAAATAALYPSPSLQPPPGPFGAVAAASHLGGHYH
The settings on record: protein: recombinant; tags: N-terminal GST; dsDNA, one strand shown. In a few lines:
as §1

The next test deals with ETV5 (Homo sapiens, UniProt P41161 1-510). The following applies: protein: recombinant; tags: N-terminal GST; dsDNA, one strand shown. Summed up: as §1
The target of a further test is HSF1 (Homo sapiens, UniProt Q00613 1-529). The settings on record: protein: recombinant; tags: N-terminal GST; chain copies: 3; dsDNA, one strand shown. Summed up:
as §1

The target in the next test is T8, SPIC (Homo sapiens, UniProt Q8N5J4 1-248).
T8 sequence: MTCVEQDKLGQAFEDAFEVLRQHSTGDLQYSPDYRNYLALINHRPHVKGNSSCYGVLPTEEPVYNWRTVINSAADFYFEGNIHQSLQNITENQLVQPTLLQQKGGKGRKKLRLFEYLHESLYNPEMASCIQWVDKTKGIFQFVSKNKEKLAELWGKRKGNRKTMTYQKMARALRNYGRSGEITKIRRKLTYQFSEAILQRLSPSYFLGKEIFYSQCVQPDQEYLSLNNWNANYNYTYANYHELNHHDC
The settings on record: protein: recombinant; tags: N-terminal GST; dsDNA, one strand shown. Summed up: as §1

A further test addresses ELF4 (Homo sapiens, UniProt Q99607 1-663). The settings on record: protein: recombinant; tags: N-terminal GST; dsDNA, one strand shown. In a few lines: as §1
Another test addresses T9, ELK4 (Homo sapiens, UniProt P28324-2 1-405).
T9 sequence: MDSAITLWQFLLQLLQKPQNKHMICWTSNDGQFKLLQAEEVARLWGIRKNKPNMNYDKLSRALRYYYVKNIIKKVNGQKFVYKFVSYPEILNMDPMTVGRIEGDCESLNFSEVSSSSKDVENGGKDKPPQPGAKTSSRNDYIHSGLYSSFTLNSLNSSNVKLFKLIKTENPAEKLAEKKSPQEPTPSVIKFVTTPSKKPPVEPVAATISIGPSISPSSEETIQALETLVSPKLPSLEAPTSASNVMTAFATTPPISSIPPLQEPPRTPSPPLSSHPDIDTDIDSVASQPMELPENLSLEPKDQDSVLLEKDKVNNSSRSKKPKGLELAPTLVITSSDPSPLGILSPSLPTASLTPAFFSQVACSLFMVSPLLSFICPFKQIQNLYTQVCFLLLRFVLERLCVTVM
The following applies: protein: recombinant; tags: N-terminal GST; dsDNA, one strand shown. In a few lines:
as §1

Another test has as its target T10, ETV2 (Homo sapiens, UniProt O00321 1-342).
T10 sequence: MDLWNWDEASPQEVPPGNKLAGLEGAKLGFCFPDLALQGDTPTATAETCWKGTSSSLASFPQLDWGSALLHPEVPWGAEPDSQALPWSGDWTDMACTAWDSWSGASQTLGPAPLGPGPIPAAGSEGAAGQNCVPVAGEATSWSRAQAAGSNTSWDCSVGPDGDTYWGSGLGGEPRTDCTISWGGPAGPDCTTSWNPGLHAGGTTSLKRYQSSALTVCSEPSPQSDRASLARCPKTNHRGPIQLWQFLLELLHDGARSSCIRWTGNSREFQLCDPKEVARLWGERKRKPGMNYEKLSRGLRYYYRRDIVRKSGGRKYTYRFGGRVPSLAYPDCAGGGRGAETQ
The following applies: protein: recombinant; tags: N-terminal GST; dsDNA, one strand shown. Summed up:
as §1

The target of another test is T11, ELF3 (Homo sapiens, UniProt P78545 1-371).
T11 sequence: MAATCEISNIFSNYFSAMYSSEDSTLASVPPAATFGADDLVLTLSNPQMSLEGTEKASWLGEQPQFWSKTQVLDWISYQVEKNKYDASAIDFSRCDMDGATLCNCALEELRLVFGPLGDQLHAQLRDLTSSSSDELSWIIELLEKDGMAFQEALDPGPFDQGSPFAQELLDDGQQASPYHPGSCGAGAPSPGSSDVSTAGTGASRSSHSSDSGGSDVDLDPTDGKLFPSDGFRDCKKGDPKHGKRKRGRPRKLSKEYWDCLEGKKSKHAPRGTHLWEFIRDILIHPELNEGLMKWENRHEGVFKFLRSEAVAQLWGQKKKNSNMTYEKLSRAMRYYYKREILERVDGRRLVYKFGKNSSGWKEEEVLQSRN
The settings on record: protein: recombinant; tags: N-terminal GST; dsDNA, one strand shown. In a few lines: as §1

Another test deals with CRX (Homo sapiens, UniProt O43186 1-299). The following applies: protein: recombinant; tags: N-terminal GST; dsDNA, one strand shown. In a few lines:
as §1

The target of a further test is ETV1 (Homo sapiens, UniProt P50549 1-477). The following applies: protein: recombinant; tags: N-terminal GST; dsDNA, one strand shown. In a few lines: as §1
Chain of ETV1 (P50549 whole entry): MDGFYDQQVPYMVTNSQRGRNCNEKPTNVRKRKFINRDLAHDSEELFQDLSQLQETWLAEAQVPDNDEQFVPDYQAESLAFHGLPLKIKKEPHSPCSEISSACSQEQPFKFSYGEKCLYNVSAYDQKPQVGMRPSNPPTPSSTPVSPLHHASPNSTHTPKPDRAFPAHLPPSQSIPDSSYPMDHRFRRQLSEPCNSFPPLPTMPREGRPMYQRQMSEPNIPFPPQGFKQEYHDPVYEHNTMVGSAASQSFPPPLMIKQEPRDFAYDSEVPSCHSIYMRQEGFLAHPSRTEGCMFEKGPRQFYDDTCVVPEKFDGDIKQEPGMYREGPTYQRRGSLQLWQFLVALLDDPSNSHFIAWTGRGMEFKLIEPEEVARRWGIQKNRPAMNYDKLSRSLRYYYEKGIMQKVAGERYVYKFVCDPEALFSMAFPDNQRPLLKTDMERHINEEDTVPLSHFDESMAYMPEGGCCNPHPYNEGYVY

Chain of ETV5 (P41161 whole entry): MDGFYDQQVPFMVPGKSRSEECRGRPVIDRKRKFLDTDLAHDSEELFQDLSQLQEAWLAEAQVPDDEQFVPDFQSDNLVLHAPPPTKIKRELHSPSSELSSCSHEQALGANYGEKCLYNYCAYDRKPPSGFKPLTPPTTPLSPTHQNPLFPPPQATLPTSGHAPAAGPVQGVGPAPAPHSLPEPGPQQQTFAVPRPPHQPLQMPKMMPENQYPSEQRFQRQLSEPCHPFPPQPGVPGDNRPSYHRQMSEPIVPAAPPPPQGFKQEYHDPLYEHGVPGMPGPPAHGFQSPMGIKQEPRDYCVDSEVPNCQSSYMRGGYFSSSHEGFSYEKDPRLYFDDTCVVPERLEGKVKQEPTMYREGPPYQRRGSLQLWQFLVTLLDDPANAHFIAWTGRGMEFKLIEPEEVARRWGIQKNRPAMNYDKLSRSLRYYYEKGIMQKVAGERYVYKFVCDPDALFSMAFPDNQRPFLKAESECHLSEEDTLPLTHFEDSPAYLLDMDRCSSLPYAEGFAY
Chain of SPIB (Q01892 whole entry): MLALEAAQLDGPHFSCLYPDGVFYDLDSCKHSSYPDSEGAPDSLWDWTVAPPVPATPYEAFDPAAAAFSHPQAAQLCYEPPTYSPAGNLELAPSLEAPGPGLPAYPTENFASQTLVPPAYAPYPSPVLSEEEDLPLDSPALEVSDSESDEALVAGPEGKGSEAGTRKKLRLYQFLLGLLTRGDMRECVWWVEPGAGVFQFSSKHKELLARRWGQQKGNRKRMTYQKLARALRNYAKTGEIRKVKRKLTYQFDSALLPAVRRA
Chain of CRX (O43186 whole entry): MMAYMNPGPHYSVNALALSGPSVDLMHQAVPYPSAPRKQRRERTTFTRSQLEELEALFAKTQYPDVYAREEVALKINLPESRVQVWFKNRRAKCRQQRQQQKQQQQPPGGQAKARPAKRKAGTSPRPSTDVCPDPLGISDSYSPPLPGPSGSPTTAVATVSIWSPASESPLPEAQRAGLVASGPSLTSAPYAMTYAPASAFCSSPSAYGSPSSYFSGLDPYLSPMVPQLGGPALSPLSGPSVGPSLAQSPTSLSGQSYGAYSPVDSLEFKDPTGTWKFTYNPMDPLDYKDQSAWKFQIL
Chain of ELF4 (Q99607 whole entry): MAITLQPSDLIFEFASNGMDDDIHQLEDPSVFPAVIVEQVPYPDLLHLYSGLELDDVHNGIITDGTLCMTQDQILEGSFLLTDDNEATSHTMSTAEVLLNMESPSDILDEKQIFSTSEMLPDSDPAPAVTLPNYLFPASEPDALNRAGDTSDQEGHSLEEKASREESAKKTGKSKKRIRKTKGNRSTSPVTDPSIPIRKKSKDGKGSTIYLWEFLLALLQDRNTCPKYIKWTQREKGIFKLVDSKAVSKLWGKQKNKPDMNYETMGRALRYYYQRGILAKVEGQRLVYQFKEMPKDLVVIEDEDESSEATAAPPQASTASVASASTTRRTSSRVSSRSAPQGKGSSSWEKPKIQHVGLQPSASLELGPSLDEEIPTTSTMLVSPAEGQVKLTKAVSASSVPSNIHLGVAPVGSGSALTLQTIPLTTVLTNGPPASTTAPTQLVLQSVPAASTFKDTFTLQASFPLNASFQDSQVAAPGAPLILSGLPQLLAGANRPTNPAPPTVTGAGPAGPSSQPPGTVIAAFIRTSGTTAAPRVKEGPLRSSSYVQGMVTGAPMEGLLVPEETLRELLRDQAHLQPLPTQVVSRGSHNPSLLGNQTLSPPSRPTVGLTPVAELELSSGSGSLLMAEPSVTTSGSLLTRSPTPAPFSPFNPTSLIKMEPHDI
Chain of ELF1 (P32519 whole entry): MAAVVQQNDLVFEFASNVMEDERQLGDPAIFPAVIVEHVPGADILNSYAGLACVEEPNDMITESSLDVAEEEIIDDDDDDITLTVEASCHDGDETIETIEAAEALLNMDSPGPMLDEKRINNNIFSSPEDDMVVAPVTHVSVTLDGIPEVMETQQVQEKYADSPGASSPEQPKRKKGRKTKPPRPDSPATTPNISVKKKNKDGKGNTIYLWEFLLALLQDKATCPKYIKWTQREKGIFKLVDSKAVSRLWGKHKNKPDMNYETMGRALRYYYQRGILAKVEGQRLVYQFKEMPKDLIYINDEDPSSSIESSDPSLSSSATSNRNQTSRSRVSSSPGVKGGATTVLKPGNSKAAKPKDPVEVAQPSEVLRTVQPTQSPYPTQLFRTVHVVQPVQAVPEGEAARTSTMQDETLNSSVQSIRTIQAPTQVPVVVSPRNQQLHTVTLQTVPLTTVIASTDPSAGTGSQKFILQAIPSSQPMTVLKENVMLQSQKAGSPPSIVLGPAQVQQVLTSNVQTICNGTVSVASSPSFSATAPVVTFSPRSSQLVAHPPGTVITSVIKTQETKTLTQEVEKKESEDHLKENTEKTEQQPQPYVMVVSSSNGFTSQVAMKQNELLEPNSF
Chain of HSF1 (Q00613 whole entry): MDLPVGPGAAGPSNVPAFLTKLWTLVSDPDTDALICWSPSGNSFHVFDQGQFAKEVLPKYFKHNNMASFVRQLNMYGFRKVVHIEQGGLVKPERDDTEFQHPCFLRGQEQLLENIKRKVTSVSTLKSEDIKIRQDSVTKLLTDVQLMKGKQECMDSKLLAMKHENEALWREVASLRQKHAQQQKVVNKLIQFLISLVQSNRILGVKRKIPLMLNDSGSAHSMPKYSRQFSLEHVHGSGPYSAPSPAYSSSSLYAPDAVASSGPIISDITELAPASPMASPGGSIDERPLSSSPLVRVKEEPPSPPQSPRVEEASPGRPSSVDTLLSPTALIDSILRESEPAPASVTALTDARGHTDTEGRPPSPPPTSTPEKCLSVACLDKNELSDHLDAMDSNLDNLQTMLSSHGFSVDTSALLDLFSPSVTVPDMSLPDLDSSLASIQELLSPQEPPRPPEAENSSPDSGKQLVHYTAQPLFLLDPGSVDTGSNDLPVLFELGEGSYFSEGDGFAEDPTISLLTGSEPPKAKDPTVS

For AAGTTT, the binding signal with FLI1 is 1.42 fold enrichment (6-mer frequency, TF over GST control); with ELK1, 1.48 fold enrichment (6-mer frequency, TF over GST control); with GABPA it was 1.42 fold enrichment (6-mer frequency, TF over GST control); in the test with ERG it was 1.36 fold enrichment (6-mer frequency, TF over GST control); in the test with ELF1, 1.37 fold enrichment (6-mer frequency, TF over GST control); with EHF, 1.5 fold enrichment (6-mer frequency, TF over GST control). Besides, the binding signal was 1.45 fold enrichment (6-mer frequency, TF over GST control) with SPI1; 1.6 fold enrichment (6-mer frequency, TF over GST control) with SPIB; 1.44 fold enrichment (6-mer frequency, TF over GST control) in the test with ELK3; 1.35 fold enrichment (6-mer frequency, TF over GST control) with FEV; 1.37 fold enrichment (6-mer frequency, TF over GST control) with ETV5; 1.5 fold enrichment (6-mer frequency, TF over GST control) with HSF1. Also, the binding signal was 1.29 fold enrichment (6-mer frequency, TF over GST control) with SPIC; 1.39 fold enrichment (6-mer frequency, TF over GST control) with ELF4; 1.27 fold enrichment (6-mer frequency, TF over GST control) with ELK4; 1.44 fold enrichment (6-mer frequency, TF over GST control) in the test with ETV2; 1.35 fold enrichment (6-mer frequency, TF over GST control) with ELF3; 1.38 fold enrichment (6-mer frequency, TF over GST control) with CRX. In addition, the binding signal with ETV1 was 1.51 fold enrichment (6-mer frequency, TF over GST control).

The values above are taken from PMC7862700, “An all-to-all approach to the identification of sequence-specific readers for epigenetic DNA modifications on cytosine”.
